# Measurements published in PMC5700166.
# Changes are numbered by the printed parent chain.
# Key:
# Assay in all cases: protein-binding microarray (PBM); PBM: ~300 nM protein, 6 mM HEPES pH 7.8, 80 mM KCl, 0.5 mM EDTA, 0.5 mM EGTA, 6% glycerol, 35 ng/ul poly-dIdC, 1% milk, 1 h, room temperature; Ap Aiptasia and Nv Nematostella (sea anemones) / Co Capsaspora / Aq Amphimedon (sponge) / Dm Drosophila / Hu human; RHD is the Rel homology domain; high values mean tight binding
# Settings in all cases: dsDNA, one strand shown
# [1] = molecular target: T1, GST-Ap-NF-kB RHD (Exaiptasia pallida (Aiptasia), UniProt A0A913YAJ5 2-422)
# T1 sequence: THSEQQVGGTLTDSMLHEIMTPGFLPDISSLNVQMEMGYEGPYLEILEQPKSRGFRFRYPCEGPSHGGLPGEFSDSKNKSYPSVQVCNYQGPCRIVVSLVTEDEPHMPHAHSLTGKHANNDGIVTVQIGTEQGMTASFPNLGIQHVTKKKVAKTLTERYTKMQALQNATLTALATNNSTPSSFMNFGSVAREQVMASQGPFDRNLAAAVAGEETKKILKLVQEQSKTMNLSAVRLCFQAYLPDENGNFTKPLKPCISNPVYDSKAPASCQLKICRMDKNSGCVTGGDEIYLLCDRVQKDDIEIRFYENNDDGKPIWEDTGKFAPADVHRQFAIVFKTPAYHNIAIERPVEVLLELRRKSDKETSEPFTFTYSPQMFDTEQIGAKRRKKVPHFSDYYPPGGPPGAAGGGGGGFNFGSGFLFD
# [2] = molecular target: T2, GST-Nv-NF-kB (Cys allele) (Nematostella vectensis, UniProt E5G601 2-411)
# T2 sequence: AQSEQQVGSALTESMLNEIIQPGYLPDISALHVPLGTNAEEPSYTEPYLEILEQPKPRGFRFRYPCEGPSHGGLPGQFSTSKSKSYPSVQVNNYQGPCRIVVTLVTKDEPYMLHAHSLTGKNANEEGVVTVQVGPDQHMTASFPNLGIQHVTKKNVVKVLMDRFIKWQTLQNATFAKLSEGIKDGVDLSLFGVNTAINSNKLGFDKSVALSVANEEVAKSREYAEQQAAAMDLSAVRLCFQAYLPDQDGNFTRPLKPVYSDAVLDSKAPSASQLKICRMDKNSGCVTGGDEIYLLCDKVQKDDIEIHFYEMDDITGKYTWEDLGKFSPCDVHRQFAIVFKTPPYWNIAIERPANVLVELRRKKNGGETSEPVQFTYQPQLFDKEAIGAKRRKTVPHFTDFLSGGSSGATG
# [3] = molecular target: T3, GST-Nv-NF-kB (Ser allele) (Nematostella vectensis, UniProt A7UNT2 2-411)
# T3 sequence: T2 sequence with Q21R, C66S, S207N, E215Q, V217A, E225K, A268E, D399E
# [4] = molecular target: T4, GST-Co-NF-kB (Capsaspora owczarzaki, UniProt F1ARL5 200-546)
# T4 sequence: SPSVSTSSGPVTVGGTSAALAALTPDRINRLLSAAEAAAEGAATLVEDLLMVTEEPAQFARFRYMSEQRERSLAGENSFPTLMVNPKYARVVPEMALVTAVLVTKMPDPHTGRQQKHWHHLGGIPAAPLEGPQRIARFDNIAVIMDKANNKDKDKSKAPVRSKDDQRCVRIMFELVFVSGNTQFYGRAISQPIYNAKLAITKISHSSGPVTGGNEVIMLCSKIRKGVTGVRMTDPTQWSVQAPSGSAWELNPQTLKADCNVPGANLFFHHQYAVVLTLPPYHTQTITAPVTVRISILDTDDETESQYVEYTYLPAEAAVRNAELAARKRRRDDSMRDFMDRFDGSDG
# [5] = molecular target: T5, GST-Dm-Relish (Drosophila melanogaster, UniProt Q94527 99-473)
# T5 sequence: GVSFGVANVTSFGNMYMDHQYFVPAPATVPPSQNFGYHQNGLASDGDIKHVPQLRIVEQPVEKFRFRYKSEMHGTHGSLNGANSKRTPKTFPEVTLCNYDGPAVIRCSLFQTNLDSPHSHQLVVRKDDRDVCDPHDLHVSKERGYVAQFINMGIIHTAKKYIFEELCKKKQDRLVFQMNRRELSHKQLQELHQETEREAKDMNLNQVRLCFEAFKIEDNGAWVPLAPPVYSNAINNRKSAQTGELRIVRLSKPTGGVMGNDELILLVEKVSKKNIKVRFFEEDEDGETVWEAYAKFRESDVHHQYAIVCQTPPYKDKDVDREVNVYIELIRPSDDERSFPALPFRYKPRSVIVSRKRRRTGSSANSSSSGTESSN
# [6] = molecular target: T6, GST-Aq-NF-kB (Amphimedon queenslandica, UniProt A9Y5G7 2-389)
# T6 sequence: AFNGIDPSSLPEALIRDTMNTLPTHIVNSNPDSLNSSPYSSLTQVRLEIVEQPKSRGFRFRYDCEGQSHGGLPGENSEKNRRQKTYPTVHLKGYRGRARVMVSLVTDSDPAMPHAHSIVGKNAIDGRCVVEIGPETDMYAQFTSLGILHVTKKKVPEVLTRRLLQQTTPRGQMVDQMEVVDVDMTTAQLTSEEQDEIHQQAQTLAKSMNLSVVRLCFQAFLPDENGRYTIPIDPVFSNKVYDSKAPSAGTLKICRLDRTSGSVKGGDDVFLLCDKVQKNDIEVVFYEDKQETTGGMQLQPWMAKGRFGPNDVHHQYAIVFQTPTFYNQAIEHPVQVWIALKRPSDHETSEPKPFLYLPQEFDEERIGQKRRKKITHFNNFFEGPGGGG
# [7] = molecular target: GST-Hu-p50 (Homo sapiens, UniProt P19838 7-356)
# GST-Hu-p50, sequence (P19838 7-356): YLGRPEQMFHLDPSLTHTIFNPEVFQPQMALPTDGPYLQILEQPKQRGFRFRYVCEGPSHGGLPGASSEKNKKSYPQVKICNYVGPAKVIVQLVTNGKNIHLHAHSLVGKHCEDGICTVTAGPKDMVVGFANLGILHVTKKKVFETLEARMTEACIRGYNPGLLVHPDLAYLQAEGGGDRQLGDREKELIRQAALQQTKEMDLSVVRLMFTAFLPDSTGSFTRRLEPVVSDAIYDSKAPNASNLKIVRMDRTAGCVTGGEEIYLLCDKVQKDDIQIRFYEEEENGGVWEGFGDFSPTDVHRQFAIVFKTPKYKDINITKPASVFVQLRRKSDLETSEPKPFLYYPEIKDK
Sequence,binding signal [1] [z-score],binding signal [2] [z-score],binding signal [3] [z-score],binding signal [4] [z-score],binding signal [5] [z-score],binding signal [6] [z-score],binding signal [7] [z-score]
CCGATTAACATCAGGGTTCCCCATGATGTTAATCGGGTCTTGATTCGCTTGACGCTGCTG,6.72,5.05,5.17,5.37,7.85,4.21,3.83
CCGATTAACATCAGGGAATTTAATGATGTTAATCGGGTCTTGATTCGCTTGACGCTGCTG,3.7,6.07,6.59,4.07,4.24,5.09,4.45
CCGATTAACATCAGGGAAGCCCCTGATGTTAATCGGGTCTTGATTCGCTTGACGCTGCTG,9.42,10.8,7.12,1.97,10.3,9.75,6.02
CCGATTAACATCACAGATTCCCCTGATGTTAATCGGGTCTTGATTCGCTTGACGCTGCTG,7.65,9.02,10.7,7.14,6.17,5.96,6.28
CCGATTAACATCACCACCCCCCCTGATGTTAATCGGGTCTTGATTCGCTTGACGCTGCTG,4.06,3.75,3.44,3.56,4.58,3.75,4.06
CCGATTAACATCAAATATTCCCTTGATGTTAATCGGGTCTTGATTCGCTTGACGCTGCTG,5.14,6.37,6.41,3.47,3.18,5.56,4.16
CCGATTAACATCAAAGAATTCCCTGATGTTAATCGGGTCTTGATTCGCTTGACGCTGCTG,5.56,7.26,7.47,4.52,5.42,6.11,5.05
CCGATTAACATCAAACATTCCCTTGATGTTAATCGGGTCTTGATTCGCTTGACGCTGCTG,2.36,4.96,4.25,1.95,2.37,5.41,3.27
CCGATTAACATCAGGGTTTCCCATGATGTTAATCGGGTCTTGATTCGCTTGACGCTGCTG,3.12,3.27,2.81,2.84,8.13,4.6,2.14
CCGATTAACATCAAACTCCCCCTTGATGTTAATCGGGTCTTGATTCGCTTGACGCTGCTG,8.05,6.74,8.38,6.26,6.54,6.59,7.29
CCGATTAACATCAAGAAACCCCCTGATGTTAATCGGGTCTTGATTCGCTTGACGCTGCTG,9.53,8.55,9.47,3.31,10,7.67,7.53
CCGATTAACATCACAATATCCCCTGATGTTAATCGGGTCTTGATTCGCTTGACGCTGCTG,7.16,6.58,7.91,4.15,5.03,4.96,4.67
CCGATTAACATCAGGGGGATAAATGATGTTAATCGGGTCTTGATTCGCTTGACGCTGCTG,5.25,5.54,5.46,7.85,3.78,4.4,4.82
CCGATTAACATCACAAAAGTCCCTGATGTTAATCGGGTCTTGATTCGCTTGACGCTGCTG,7.21,9.22,9.85,2.27,7.55,7.54,6.52
CCGATTAACATCACGGGAATTCCTGATGTTAATCGGGTCTTGATTCGCTTGACGCTGCTG,7.73,7.86,5.2,5.35,8.07,8.38,4.61
CCGATTAACATCAAATTCCCACATGATGTTAATCGGGTCTTGATTCGCTTGACGCTGCTG,2,3.53,3.94,3.33,4.42,2.66,2.85
CCGATTAACATCAAAACCCCCCATGATGTTAATCGGGTCTTGATTCGCTTGACGCTGCTG,8.56,6.62,6.57,4.66,9.53,7.39,6.77
